Screening results deposited in PubChem BioAssay by National Center for Advancing Translational Sciences (NCATS).
Shown are actives, neighbours in structure and some others; about 9.5% of the full set was active somewhere.
RE007 growth inh – less growth of the S. pombe RE007 Vpr strain. S. pombe RE007 Vpr strain, BacTiter-Glo ATP luminescence, 24 h. Potency, µM (series often up to 92.2 µM), for inactives: at the highest dose activity change, negative = less growth, most hits filed as inhibitors. 0.21% of 360,000 active; active = well fitted falling curve with a large enough effect; inconclusive = small, poorly fitted or top-dose-only effect; inactive = no such curve, though single readings can be large or run the other way; note: % is set by controls: 0 for no effect and ±100 for the full control effect; nearly all actives have a fitted effect of over 50% in size
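Fission yeast RE007 carrying one integrated HIV-1 vpr copy, seeded at OD 0.01 in PMG+AL medium with 23 nL pinned compound. Grown 24 h at 30 degrees; viability read by BacTiter-Glo luminescence after 5 min.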
NS1 function inh – influenza NS1 inhibition | 0.4% of 270,000 active | Potency, µM (doses to about 46.1 µM), for the others: top-dose activity, positive = more growth; calls by dose curve; note: actives are rising curves; nearly all actives have a fitted effect of over 50% in size
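S. cerevisiae expressing influenza A NS1, grown in glucose, washed, then diluted 1:100 into pH 6.0 -URA galactose medium with 23 nl compound. Growth recovery read as OD600; NS1-free strain serves as control.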
Pf growth 96h – P. falciparum growth inhibition at 96 hour, primary screen for plastid delayed-death inhibitors; P. falciparum luciferase reporter growth, 96 h; Potency, µM (series often up to 28.7 µM), without a hit: at the top dose activity change, negative = inhibition, most hits filed as inhibitors; 6.9% of 320,000 active; note: % is set by controls: 0 for no effect and ±100 for the full control effect
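Erythrocytes infected with luciferase-expressing P. falciparum were dispensed at 2% hematocrit and 0.05% parasitemia (final), then incubated with compounds 96 hours at 37 C in 5% CO2. Luminescence after detection reagent addition reported growth.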
SARS PLpro yeast – SARS-CoV PLP inhibition in yeast; S. cerevisiae expressing SARS-CoV PLpro, growth rescue; Potency, µM (top dose mostly 32.9 µM), for inactives: top-dose activity, positive = growth rescue, usual class: activators; 0.19% of 330,000 active; AID 485353; calls by dose curve; note: 0% is about no effect; nearly all actives have a fitted effect of over 55% in size
Pf growth 48h – P. falciparum growth inhibition at 48 hours (one generation); P. falciparum luciferase growth in erythrocytes, 48 h; Potency, µM (doses to about 28.7 µM), inactives show at the top dose activity change, negative = inhibition, usual class: inhibitors; 5.9% of 310,000 active; note: % is set by controls: 0 for no effect and ±100 for the full control effect
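Cell-based growth assay: transgenic P. falciparum expressing firefly luciferase, cultured in red cells within RPMI 1640 containing 0.5% w/v Albumax, 24 mM bicarbonate and gentamycin. A drop in luciferase activity indicates inhibition.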
* marks the source's active call; other numbers are inactive results; ? = inconclusive; . = no result shown. Unless noted, calls come from the whole dose curve; as a rule, active = well fitted inhibition curve with a large enough effect; inconclusive = small, poorly fitted or top-dose-only effect, or another doubt; inactive = no such curve, though single readings can be large or run the other way. Potency is the fitted concentration of half-maximal effect.

SMILES	RE007 growth inh	NS1 function inh	Pf growth 96h	SARS PLpro yeast	Pf growth 48h
Cc1coc2cc3oc(=O)c4c(c3cc12)CCC4	.	-3%	.	-5%	16%
CCOC(=O)C1=C(CSCc2ccccc2)NC(=O)NC1c1cc(C)ccc1C (stereo unspecified)	8%	14%	.	-2%	13µM*
CCOc1ccccc1NC(=O)CCCn1cc([N+](=O)[O-])cn1	-24%	.	3.3µM*	-4%	11%
O=C(O)/C=C\C(=O)Nc1ncn[nH]1	.	1%	.	.	.
CCN1CCN(C(=O)CNC(=O)c2nn(-c3ccc(OC)cc3)c(=O)c3ccccc23)CC1	1%	7%	1.5µM*	0%	27%
O=C(Nc1ccc(Br)cc1)c1nn(C23CC4CC(CC(C4)C2)C3)cc1Br	0%	20%	0.19µM*	-4%	?
C#CCOCCOCCOCCNc1nc(N2CCN(C(=O)[C@H]([C@@H](C)CC)n3cc(CCCN=C(N)N)nn3)CC2)nc(N2CCN(C(=O)[C@H](CCCCN)n3cc(CC(C)O)nn3)CC2)n1 (stereo partly specified)	-4%	.	?	-1%	-25%
CC(C)Nc1nc(NC(N)=S)nc(NC(C)(C)C)n1	5%	-1%	-21%	-1%	-9%
COc1ccc(C2(C)NC(=O)N(CC(=O)Nc3ccc(Br)c(C)c3)C2=O)cc1OC (stereo unspecified)	1%	-4%	16%	2%	3%
NC(N)=N/N=C/c1ccc(N(c2ccccc2)c2ccccc2)cc1	.	2%	2.1µM*	-3%	2.3µM*
O=C(N1CCOCC1)N1CCC(n2nnc3cc(F)ccc32)CC1	-13%	2%	10µM*	0%	-14%
O=C(Nc1cccnc1)c1ccc(Cl)c(S(=O)(=O)N2CCCC2)c1	0%	11%	24%	-4%	?
Cc1ccc(-c2csc(N3CCN(c4cc5c(cc4Cl)nc(-c4ccncc4)n5CCN4CCCCC4)CC3)n2)cc1	?	-7%	3.3µM*	-16%	?
C=CCN(c1ccccc1)S(=O)(=O)c1ccc2[nH]cc(C(=O)NCCOC)c(=O)c2c1	-6%	?	4.7µM*	2%	?
CCC(=O)Nc1ccc(NC(=O)/C=C/c2ccc(Cl)cc2)cc1	6%	3%	9.3µM*	14%	13%
COC(=O)c1cc2c(-c3ccccc3)cc3ccccn3c-2c1C(=O)OC	-9%	23%	3.7µM*	3%	.
CCCn1c(SCC(=O)NC2CCCCC2)nnc1C1CC1	-3%	9%	-4%	-5%	6%
O=C(CSCc1cccc(F)c1)NCc1ccccc1	7%	.	2.1µM*	1%	302%
CCOc1ccc(-c2cccc(NC(=O)c3cccs3)c2)nn1	-2%	.	3.7µM*	-7%	5.2µM*
CCOC(=O)C1CCCN(C(=O)Cn2c(=O)c3cccn3c3cccnc32)C1 (stereo unspecified)	3%	1%	10µM*	-6%	-12%
Cc1ccc(-n2c(N)c(C(=O)Nc3c(C)n(C)n(-c4ccccc4)c3=O)c3nc4ccccc4nc32)cc1	-2%	7%	?	5%	9.3µM*
COc1ccc(O)c(C(=O)c2cnc3onc(C)c3c2)c1	-6%	-9%	9.3µM*	-1%	?
O=S(=O)(c1ccccc1)N1N=C(c2cccs2)CC1c1cccc(O)c1 (stereo unspecified)	-3%	6%	?	.	-8%
Cc1noc(C)c1C(=O)N1CCN(c2ccc(OCc3ccccc3)cc2)CC1	1%	0%	-15%	0%	-13%
Cc1ccc(S(=O)(=O)NCCC2=CCCCC2)cc1C(N)=O	2%	1%	10µM*	.	15%
SMILES	RE007 growth inh	NS1 function inh	Pf growth 96h	SARS PLpro yeast	Pf growth 48h
CCOc1ccc(Nc2nc3cc(S(=O)(=O)CC)ccc3o2)cc1	-18%	1%	13µM*	1%	-31%
CC1CCCC(NC(=S)Nc2cccc(S(=O)(=O)N(C)C)c2)C1C (stereo unspecified)	2%	.	1%	4%	?
O=C(O)CCS(=O)(=O)c1cccc2cccnc12	2%	5%	7%	11%	16%
CC(/C=N/NC(=O)c1nnn(-c2nonc2N)c1CN1CCCCC1)c1ccccc1 (stereo unspecified)	-5%	.	.	.	.
COc1ccc(N(C(=O)c2snc(C(N)=O)c2N)C(C(=O)NCc2ccccc2)c2ccc(F)cc2)c(OC)c1 (stereo unspecified)	-15%	3%	25%	5%	10µM*
CCN(CC(=O)Nc1c(F)cccc1F)C(=O)CCc1nc2sc3c(c2c(=O)[nH]1)CCCC3	1%	.	?	2%	2%
Cc1cc(OCC(=O)N(C)C)c2c(-c3ccccc3)cc(=O)oc2c1	-3%	-4%	10µM*	8%	.
CC(O)(Cc1cccnc1)c1cccs1 (stereo unspecified)	15%	.	.	.	.
CCCn1c(C)cc(C(=O)CN2C(=O)c3ccccc3S2(=O)=O)c1C	5%	.	.	.	.
COc1cccc(-c2ccc(CN3C(C(C)C)C(=O)N(Cc4cn(CCC5OCCO5)nn4)CCS3(=O)=O)cc2)c1OC (stereo unspecified)	7%	.	.	.	.
CC1(C)CC(=O)C2=C(C1)c1c(ccc3ccccc13)NC2c1ccc(OCC(=O)O)cc1 (stereo unspecified)	1%	-2%	-29%	13%	10µM*
O=[N+]([O-])c1ccc(C[n+]2cccc3ccc4cccnc4c32)cc1	?	6%	?	0%	0.26µM*
Cc1cc(NC(=O)CCC(=O)N(c2ccc(F)cc2)C(C(=O)NC2CCCC2)c2ccc(C)o2)no1 (stereo unspecified)	2%	-9%	32%	0%	9.3µM*
CC(C)c1ccc(C2NC(=S)NC3=C2C(=O)CC(C)(C)C3)cc1 (stereo unspecified)	7%	7%	0%	-27%	23%
COc1ccccc1S(=O)(=O)Nc1cc(C)nn1-c1ccc(C)cc1	-4%	6%	?	1%	2.6µM*
O=C(N/N=C/c1ccc([N+](=O)[O-])o1)c1ccc(NS(=O)(=O)c2cccs2)cc1	6%	5%	0.93µM*	-2%	3.7µM*
NC(=O)COC(=O)c1c2c(nc3ccccc13)CCCCC2	3%	.	-13%	-4%	-20%
COC(=O)c1cc2c([nH]c3ccccc32)c(C)n1	.	-17%	2%	-3%	1%
Cc1cc(Br)c(NC(=O)CN2C(=O)NC3(CCOc4ccccc43)C2=O)c(Br)c1 (stereo unspecified)	0%	.	.	.	.
O=C(CSc1nnc(COc2ccc(F)cc2)o1)N1CCCCC1	11%	2%	-25%	0%	25%
C[C@@H](C(=O)OCn1nnc2ccccc2c1=O)N1C(=O)C2CCCCC2C1=O (stereo partly specified)	2%	.	12%	5%	8%
